# Measured values: PubChem BioAssay AID1645860 (Buhrlage Lab, Dana-Farber Cancer Institute and Novartis …, 2021)
# The campaign covered roughly 47,000 compounds. About 2,500 (5.3%) were called active. Shown is part of a subset that was picked to be rich in actives. A number with no mark means an inactive call. Cut-off read from the data, not from the text of the source: active = inhibition above about 30%; inactive = the rest.
# Molecular target: Ubiquitin carboxyl-terminal hydrolase 30 (Homo sapiens) (UniProt Q70CQ3)
# Sequence (Q70CQ3 whole entry, looked up): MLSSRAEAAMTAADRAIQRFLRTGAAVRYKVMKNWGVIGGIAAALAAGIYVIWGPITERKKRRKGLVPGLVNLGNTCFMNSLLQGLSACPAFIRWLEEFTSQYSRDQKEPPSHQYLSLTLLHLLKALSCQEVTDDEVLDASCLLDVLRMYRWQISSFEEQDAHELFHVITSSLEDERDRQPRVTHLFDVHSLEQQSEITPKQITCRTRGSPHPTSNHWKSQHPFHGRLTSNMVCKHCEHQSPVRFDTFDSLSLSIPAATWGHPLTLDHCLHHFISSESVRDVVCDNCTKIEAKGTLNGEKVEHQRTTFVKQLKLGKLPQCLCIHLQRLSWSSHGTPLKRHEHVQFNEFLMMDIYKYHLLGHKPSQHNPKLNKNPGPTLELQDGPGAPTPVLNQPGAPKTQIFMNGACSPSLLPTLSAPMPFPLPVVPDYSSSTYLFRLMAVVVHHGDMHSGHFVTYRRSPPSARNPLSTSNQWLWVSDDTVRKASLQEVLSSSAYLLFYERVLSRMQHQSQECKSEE
# Test: blocks human USP30 ubiquitin-rhodamine cleavage (AID 1645860)
# Conditions: purified USP30, Ub-rhodamine cleavage fluorescence; at 25 µM; stronger effect = higher value
row,SMILES,inhibition
1,COc1cccc(CNC(=O)C2(C)Oc3cccnc3N(C)C2=O)c1 (centres undefined),-5.25%
2,O=C([C@H]1CCCO1)N1C[C@H](OCc2cccnc2)[C@H]2COC[C@H]21,2.01%
3,Cc1ccnc(Nc2nc(-c3ccccc3)c3cc(Cl)ccc3n2)n1,82.8% (active)
4,CC(C)Cc1cc(-c2nn3c(-c4ccccc4Cl)nnc3s2)n[nH]1,40.6% (active)
5,CC(C)c1ccc(C(=O)N2CCN(c3cnn4cnnc4c3)CC2)cc1,-7.33%
6,COc1cc(Cn2cnc3c([nH]c4ccc(Br)cc43)c2=O)cc(OC)c1,57.3% (active)
7,COc1ccccc1OCC(=O)Nc1cc(C(F)(F)F)ccc1N1CCCCC1,-1.33%
8,O=C(CSc1ncnc2c1nnn2-c1ccc(F)cc1)N1CCc2ccccc21,3.49%
9,COc1ccc(NC(=O)CSc2cn(Cc3ccccc3C)c3ccccc23)c(OC)c1,8.78%
10,COc1ccccc1NC(=O)C1=C(C)Nc2ncnn2C1c1ccc(C)o1 (centres undefined),-6.73%
11,COc1cccc(C(=O)Nc2nccn(-c3cccc(F)c3)c2=O)c1,0.051%
12,CCc1ccc(NC(=O)N2CCC3(CC2)COc2ccccc2S(=O)(=O)N(C)C3)cc1,-0.131%
13,CC1CCN(S(=O)(=O)N2CCCC(C(=O)Nc3cc(F)ccc3F)C2)CC1 (centres undefined),18.2%
14,O=C1CN(C(=O)c2cccc3ccccc23)C(c2ccc(F)cc2)c2cc(Br)ccc2N1 (centres undefined),16%
15,CNc1cc(C2CCCN2C(=O)c2cc3c([nH]c2=O)CCC3)ccn1 (centres undefined),-20.8%
16,O=C(NCc1ccccn1)C1CCCN(c2ccc(-c3ccccc3)nn2)C1 (centres undefined),23.1%
17,CC(=O)Nc1ccc(S(=O)(=O)N2CCC(CN3CCCC(C)C3)CC2)cc1 (centres undefined),-7.71%
18,Cc1cccc(CN2CCN(CC(=O)NCCN3CCOCC3)C2=O)c1,-2.8%
19,COc1cc(NS(=O)(=O)c2ccc3c(c2)N(C)CCO3)cc(OC)c1,0.0144%
20,COC(=O)c1ccccc1NC(=O)Cn1cc(S(=O)(=O)Cc2ccc(C)cc2)c2ccccc21,-13.4%
21,Cc1ccc(C(C)C(=O)N2CCC(c3nc4ccccc4cc3C(N)=O)CC2)cc1 (centres undefined),-3.47%
22,Cc1nc2nc(NCc3ccccc3)[nH]n2c(=O)c1CCC(=O)N1CCC(C)CC1,0.108%
23,Cc1ccc(NC(=O)CCC(=O)N(c2ccccc2)c2ccccc2)cc1Cl,17.2%

row,SMILES,inhibition
1,O=c1ccc(-c2nc(-c3cnccn3)no2)cn1Cc1ccccc1C(F)(F)F,41.2% (active)
2,Cn1c(SCc2ccc(Cl)cc2)nnc1-c1ccc2c(c1)OCCO2,30.4% (active)
3,COc1ccc(-c2cc(C(F)F)n3ncc(C(=O)N(C)Cc4c(C)nn(C)c4C)c3n2)cc1,-14.7%
4,O=C(CN1C(=O)c2cccnc2Sc2ccccc21)Nc1ccc(F)cc1F,-96.8%
5,COc1cc2[nH]c(=O)n(Cc3ccc(C(=O)N4CCN(c5ccccn5)CC4)cc3)c(=O)c2cc1OC,9.66%
6,Cc1ccc(CS(=O)(=O)N2CCC(C(=O)N3CCC(C)CC3)CC2)cc1,9.43%
7,C[C@]12C(=O)N(C3CC3)CC(=O)N1CC(c1ccccc1Cl)c1c2[nH]c2ccccc12 (some centres undefined),21.3%
8,CCc1noc(-c2c(C)cc(C)n2CC(=O)NCc2cccc(F)c2)n1,19.8%
9,O=C(c1cnc2sc3c(n2c1=O)CCC3)N1CCCCC1,-37.1%
10,O=C(CC1(O)C(=O)N(Cc2cccc3ccccc23)c2ccccc21)c1cccc2ccccc12 (centres undefined),2.93%
11,CC(C)(C)n1nc(C2CC2)c(Br)c1NC(=O)c1ccccc1F,35.5% (active)
12,Cc1cccc(NC(=O)Cn2c(=O)n(Cc3nc(C)no3)c(=O)c3ccccc32)c1,14.7%
13,O=C(CN1CCCC1c1ccc2c(c1)OCCCO2)NCCc1ccccc1F (centres undefined),-52%
14,O=C(Cn1c(=O)n(Cc2ccc3c(c2)OCO3)c(=O)c2ccccc21)NCc1ccco1,33% (active)
15,CCc1ccc(-n2c(=O)c3ccccc3n(CC(=O)NCCC3=CCCCC3)c2=O)cc1,41% (active)
16,Cc1ccc(S(=O)(=O)NC2=NC(c3ccccc3)c3cc(Cl)ccc3N2)cc1 (centres undefined),43.7% (active)
17,Cc1cc(C2CN(C(=O)c3cn4c(C)cccc4n3)CCO2)nc(C)n1 (centres undefined),2.35%
18,CC(=O)Nc1ccc(C(=O)NCCn2c(C)nc3ccccc32)cc1,27.4%
19,O=C(Nc1cc(-c2ccccc2)nn1C1CCS(=O)(=O)C1)c1ccccc1F (centres undefined),-4.62%
20,CCC(=O)Nc1ccc2c(c1)nc(CCN1CCN(c3ccccn3)CC1)n2C,-16.8%
21,O=C(C1CCCCC1)N1CCCC(c2ccnc3ncnn23)C1 (centres undefined),21.7%
22,CCN1CCc2nc(-c3ccccc3)n(CC(=O)Nc3cccc(Cl)c3C)c(=O)c2C1,-97%
23,Cc1c(OCc2ccccc2)noc1C1CCN(CC(N)=O)CC1,6.2%

row,SMILES,inhibition
1,Cc1cc(-c2nnc(SCC(=O)Nc3ccc(Br)c(C)c3)n2N)n[nH]1,71.5% (active)
2,O=C(NCCc1ccccc1)c1cc2c(s1)CS(=O)(=O)C2,-21.6%
3,Cc1ccc(CNC(=O)c2ccc(-c3cccnc3)nc2)cc1,18.3%
4,Fc1cccc(Nc2nc(-c3ccncc3)nc3c2CCC3)c1,23.2%
5,O=C1Nc2cc(C(=O)N3CCC4(CC3)OCCO4)ccc2N2C(=O)CCC12 (centres undefined),1.12%
6,O=C(Nc1ccccc1F)Nc1nnc2cccc(Cl)n12,-21.8%
7,O=C(c1ccccc1)c1ccc(NC2CCCc3ccccc32)c([N+](=O)[O-])c1 (centres undefined),-121%
8,COc1ccc(C2=CC(c3ccc(Cl)cc3)n3ncc(C(=O)Nc4ccccc4)c3N2)cc1 (centres undefined),-15.7%
9,CCc1nc(-c2ccc(-n3cc(C(=O)NCc4nc5ccc(C)cc5[nH]4)c(C)n3)cc2)no1,8.95%
10,CCc1nnc(NC(=O)C2CCN(C(=O)c3ccc(F)cc3)CC2)s1,-0.015%
11,Cn1cc(-c2nc(C(=O)Nc3ccc(F)cc3)cs2)c2cccnc21,62.1% (active)
12,COc1ccccc1CCNC(=O)c1cccc(N2C(=O)C(C)(C)CS2(=O)=O)c1,-7.58%
13,CCCCN(c1ccccc1)S(=O)(=O)c1cccc(C(=O)OCC(=O)NCc2ccc3c(c2)OCO3)c1,47.1% (active)
14,O=C(NCCc1ccccc1)c1ccc2c(=O)nc3c(-c4ccccc4F)n[nH]n3c2c1,-10.3%
15,CCNC(=O)c1ccc2c(c1)nc1n2CCN(CC2CCCO2)C1 (centres undefined),-93.9%
16,COc1ccc2ncc(S(=O)(=O)c3ccccc3)c(N3CCN(c4cccc(C)c4C)CC3)c2c1,-1.48%
17,COc1cccc(-c2cc3c(=O)n(Cc4nc(-c5ccccc5C)no4)ccn3n2)c1,-2.78%
18,O=C(CNC(c1ccccc1)c1ccccc1)Nc1ccc(F)cc1,13.6%
19,Cc1ccc(CNC(=O)c2cnn3c4c(cnc23)C(=O)CCC4)cc1,-12.6%
20,Cc1nc(-c2cnccn2)n(CC(=O)Nc2ccc(F)cc2)c(=O)c1C,2.83%
21,Cc1ccccc1CNS(=O)(=O)c1c[nH]c2ncccc12,-1.83%
22,COc1ccccc1N(CC(=O)NCc1cccnc1)S(=O)(=O)c1ccc(C)cc1,-6.24%
23,Cc1nc(C)n(CC2CCCCN2Cc2ncc(C(C)(C)C)o2)n1 (centres undefined),-97.5%

row,SMILES,inhibition
1,O=C(NCCC(=O)N1CCC2(CC1)NCCc1[nH]cnc12)c1ccc(-c2ccccc2)cc1,0.531%
2,CCOc1ccc(Nc2nc(O)c(CC(=O)Nc3cccc(C)c3)s2)cc1,33.8% (active)
3,CCc1cnc(N2CC[C@@H]3CN(CCC(C)C)S(=O)(=O)[C@@H]3CC2)nc1,27.9%
4,O=C(COC(=O)C1CCN(S(=O)(=O)c2c(Cl)cccc2Cl)CC1)Nc1ccc2c(c1)CCC2,11.6%
5,O=C1NCCCC12CCN(Cc1cnc3ccccc3n1)CC2,10.3%
6,Cc1ccccc1OCC(=O)Nc1c(C)nc2scc(C)n2c1=O,2.51%
7,O=C(Nc1ccc(Oc2ccccc2F)cc1)C1CCN(Cc2cccc(O)c2)CC1,23%
8,CN1CCc2c(sc3nc(SCCc4ccccc4)n(-c4ccccc4)c(=O)c23)C1,-152%
9,CCC(Oc1ccccc1)C(=O)NCc1ccc2c(c1)OCO2 (centres undefined),21.1%
10,O=C(c1ccccc1)N1CCC(c2nc3c(nnn3Cc3c(Cl)cccc3Cl)c(=O)[nH]2)CC1,-14.3%
11,COc1cn(CC(=O)Nc2cccc(C)c2)c(CSc2ccc(C)cc2)cc1=O,-0.0406%
12,O=C(Nc1cc(=O)[nH]c2nc(CCc3ccccc3)nn12)c1ccc(F)cc1,-74.9%
13,CC1CCN(C(=O)CSc2ccc3nnc(-c4cccc(F)c4)n3n2)CC1,-0.05%
14,COc1ccc(CCNC(=O)CCCn2c(=O)c3ccccc3n(CC(=O)OCc3ccccc3)c2=O)cc1OC,64.1% (active)
15,Cc1ccc(-n2cc(-c3noc(C(=O)Nc4ccc(F)cc4C)n3)nn2)cc1,36.9% (active)
16,CC(=O)CCC(=O)Nc1ccc(-c2nnc3n2CCCCC3)cc1,-1.55%
17,CC(C)c1ccc(NC(=O)C[n+]2cc(-c3ccc(F)cc3)n3c2CCC3)cc1,41.8% (active)
18,Cc1ccc(N2CCn3c(nc4ccccc43)C2)cc1NS(C)(=O)=O,-304%
19,COc1ccc(N2CCN(Cc3cc(=O)oc4cc(O)ccc34)CC2)cc1,8.3%
20,Cc1ccc(NC(=O)Cc2sc(Nc3ccc(C)cc3)nc2O)cc1,53.6% (active)
